High-throughput results as filed in PubChem BioAssay.
Most compounds without a hit are left out; they make up all but 0.69% or so of the library.
PfHsp90 set2: growth inhibition of yeast expressing Plasmodium Hsp90; inhibition, % at 9.4 µM; actives 0.32% (n = 310,000); S. cerevisiae expressing PfHsp90, BacTiter-Glo ATP, 48 h; yeast lacking PDR1 and PDR3 efflux regulators; AID 504621;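 active = every replicate shows inhibition above about 80%, whatever the replicate mean, limit read from the data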
AddAB inh: less growth of phage-infected E. coli with AddAB | actives 0.29% (n = 330,000) | inhibition, % at 11.9 µM | E. coli expressing H. pylori AddAB, absorbance growth | AID 435030; in the data active = inhibition above about 12%
phage Ecoli inh: E. coli growth loss with phage present | actives 0.26% (n = 360,000) | growth absorbance | inhibition, % at 11.9 µM; in the data active = inhibition above about 11%
E coli growth-1: E. coli growth inhibition; Escherichia coli growth, OD600, 23 h; active compounds read low; OD600 absorbance (concentration not given with the values); actives 0.21% (n = 330,000);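 active = OD600 absorbance below the run mean of sample wells minus 3.6 SD, in any replicate, cut at about 0.56 in these data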
Tat transport: inhibitors of E. coli Tat protein transport | E. coli MC4100 TorA-mCherry Tat export, fluorescence | inhibition, % at 10 µM | actives 0.036% (n = 340,000);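 active = mean replicate inhibition at least 50% and at least half of replicates individually reaching 50%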;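 note: exported cargo escapes ClpAP degradation while cytoplasmic cargo is degraded and loses fluorescence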
E coli growth-2: reduces bacterial viability in AddAB counter-screen | E. coli V3065 growth, OD600 absorbance, 18 h | actives 0.27% (n = 330,000) | inhibition, % at 11.9 µM;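 active = inhibition above the campaign's mean inhibition across all tested compounds plus 3 SD, cut at about 9.9% in these data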;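 note: uninfected addAB+ strain grown without phage in ampicillin broth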
Large screens that a line does not name were inactive.

Cc1cccc(N2C(=O)Cc3ccccc3C2=O)c1	E coli growth-1 0.533
CCOC(=O)/C(=C\c1ccccc1)C(=O)c1cc(C(C)=O)c(Nc2ccccc2)s1	none
COc1cccc(C=NNC(=O)CCn2cnc3ccccc32)c1	none (no result: PfHsp90 set2, AddAB inh, phage Ecoli inh, Tat transport, E coli growth-2)
CCN(CCC#N)c1ccc(C=NNc2nc(C)cc(=O)[nH]2)c(C)c1	none (no result: PfHsp90 set2, AddAB inh, phage Ecoli inh, Tat transport, E coli growth-2)
O=C(Nc1nnc(-c2ccc3c(c2)CCCC3)o1)c1c(F)cccc1F	none
O=C(CSc1nnc(-c2cccnc2)o1)Nc1ccc(F)cc1	none (no result: PfHsp90 set2, AddAB inh, E coli growth-1, Tat transport, E coli growth-2)
COCCNC(=S)NN=Cc1ccc(OCc2ccc(C(=O)OC)cc2)c(OC)c1	none (no result: PfHsp90 set2, AddAB inh, phage Ecoli inh, Tat transport, E coli growth-2)
C=CC(C)(C)c1c(O)c(CC=C(C)C)c(O)c2c(=O)c3ccc(O)c(O)c3oc12	PfHsp90 set2 105 (no result: phage Ecoli inh)
CC(=NNc1ccc(S(=O)(=O)Nc2ccccc2)cc1[N+](=O)[O-])c1ccncc1	none (no result: PfHsp90 set2, AddAB inh, phage Ecoli inh, Tat transport, E coli growth-2)
COC(=O)c1cc(=O)n(-c2ccc(F)cc2)c(=Nc2ccc(F)cc2)s1	PfHsp90 set2 125
Cc1ccc(CSc2nc3ccsc3c(=O)n2Cc2ccccn2)cc1	PfHsp90 set2 78
CC(=NNc1nc2ccccc2s1)c1ncccn1	PfHsp90 set2 114.6 (no result: AddAB inh, E coli growth-1, E coli growth-2)
Cc1ccc(C(C)C)c(OCc2nn(CC(=O)c3ccc(Cl)cc3)c3[n+]2CCCCC3)c1	E coli growth-1 0.071 (no result: PfHsp90 set2)
CC1c2cccc(O)c2C(O)=C2C(=O)[C@]3(O)C(O)=C(C(N)=O)C(=O)C(N(C)C)C3C(O)C21 (some centres not stated)	E coli growth-1 0.0645 (no result: PfHsp90 set2, AddAB inh, phage Ecoli inh, Tat transport, E coli growth-2)
CCOC(=O)Cc1csc(NN=Cc2ccccc2)n1	none (no result: PfHsp90 set2, AddAB inh, phage Ecoli inh, Tat transport, E coli growth-2)
CC(C)CCN1C(Nc2ccccc2)=NCC1CC(C)C (configuration not stated)	none (no result: PfHsp90 set2, AddAB inh, phage Ecoli inh, Tat transport, E coli growth-2)
O=C(Nc1ccc([N+](=O)[O-])cc1)Nc1ccc(Cl)cc1F	E coli growth-2 9.8
COC(=O)c1ccc(C=NOCC(=O)Nc2cc(F)ccc2F)cc1	E coli growth-1 0.53 (no result: PfHsp90 set2, AddAB inh, phage Ecoli inh, Tat transport, E coli growth-2)
O=C(O)CNC(=O)CC1S/C(=N/N=C2CSC(=O)N2)NC1=O (configuration not stated)	none (no result: PfHsp90 set2, AddAB inh, phage Ecoli inh, Tat transport, E coli growth-2)
O=C1Nc2ccc(Br)cc2C1(O)c1ccccc1 (configuration not stated)	none
COc1ccc(C(=O)Nc2cccc(C(C)=NNC(=O)c3ccc([N+](=O)[O-])cc3)c2)cc1OC	none (no result: PfHsp90 set2, AddAB inh, phage Ecoli inh, Tat transport, E coli growth-2)
Nc1ncc(N=Nc2cc(C(=O)O)ccc2Cl)s1	E coli growth-2 11
OC(Cn1cncn1)c1ccc(Cl)cc1 (configuration not stated)	none
O=c1c(C=NO)c(Nc2ccccc2)nc2ccccn12	none (no result: PfHsp90 set2, AddAB inh, phage Ecoli inh, Tat transport, E coli growth-2)
O=C(c1ccc(Br)cc1)C(CN1CCOCC1)c1ccccc1 (configuration not stated)	PfHsp90 set2 98.3
O=C1Nc2ccc(Br)cc2C12NNc1ccccc1O2 (configuration not stated)	PfHsp90 set2 105.9, E coli growth-1 0.432
CCCCNC(=S)Nc1ccc(C(F)(F)F)cc1	E coli growth-2 11
O=C1CCCC(=O)N1c1ccc(O)cc1	none
COc1ccc(OC)c(C=NNC(=S)NCCc2ccccc2)c1	none (no result: PfHsp90 set2, AddAB inh, phage Ecoli inh, Tat transport, E coli growth-2)
Nc1cc2sc(-c3ccc(C(=O)O)cc3)nc2cc1Cl	none (no result: E coli growth-1)
CNC(CC(=O)c1ccc([N+](=O)[O-])cc1)C(Cl)(Cl)Cl (configuration not stated)	PfHsp90 set2 109 (no result: phage Ecoli inh)
O=C(O)CC/C(=N/Nc1ccc([N+](=O)[O-])cc1)C(=O)O	PfHsp90 set2 100.3 (no result: E coli growth-1)
O=C(CN1CCSCC1)NN=Cc1ccc(F)cc1	none (no result: PfHsp90 set2, AddAB inh, phage Ecoli inh, Tat transport, E coli growth-2)
c1ccc(N2CCN(c3nc(NCc4ccco4)c4ccccc4n3)CC2)cc1	none
CC1c2cccc(O)c2C(=O)C2C(=O)C3(O)C(=O)C(C(N)=O)C(=O)C(N(C)C)C3C(O)C21 (configuration not stated)	E coli growth-1 0.068 (no result: PfHsp90 set2, AddAB inh, phage Ecoli inh, Tat transport, E coli growth-2)
Cc1ccccc1Oc1cc(-n2ncc(Cl)c(Cl)c2=O)ncn1	PfHsp90 set2 97
CCCCN(CCCC)C(=O)C[n+]1cccc(C=NO)c1	none (no result: PfHsp90 set2, AddAB inh, phage Ecoli inh, Tat transport, E coli growth-2)
BrC(=C\c1ccccc1)/C=N/Nc1nc2ccccc2[nH]1	none (no result: E coli growth-1)
CC(C)CC(NC(=O)c1nc[nH]c1C(=O)NC(c1ccccc1)c1ccccc1)C(=O)OCc1ccccc1 (configuration not stated)	none (no result: PfHsp90 set2, AddAB inh, phage Ecoli inh, Tat transport, E coli growth-2)
CC[C@@H](C)[C@H](NC(=O)OC(C)(C)C)c1nnc(S(=O)(=O)Cc2cc(C)ccc2C)o1	PfHsp90 set2 105.6
O=C1C=CC(=O)N1c1ccc(O)cc1	PfHsp90 set2 109.1
Cc1ccc(O)c(-c2cc(-c3cccc(F)c3)n[nH]2)c1	PfHsp90 set2 100.0
CCc1cccc2c(C(=O)COC(=O)c3ccc(O)cc3)c[nH]c12	none
O=C(Nc1nc(-c2ccccc2)cs1)C1COc2ccccc2O1 (configuration not stated)	none
